Epigenetic derep – Quantitative High-Throughput Screen for Regulators of Epigenetic Control; murine LDR cells, GFP reporter derepression, 30 h; Potency, µM (titrated, usually from 53.9 µM), for the others: at the highest dose GFP activation, actives largely listed as activators; 0.2% of 280,000 active; AID 1865, 2009; also: % of control where 0% means no effect; nearly all actives have a fitted effect of over 60% in size
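In this reporter-derepression format, murine cells bearing a silenced integrated CMV-GFP locus incubate with test compound (30 h, 37 C), then are washed and imaged; fluorescent objects of 20–120 um count as induced cells.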
Sfp PPTase inh – qHTS Assay for Inhibitors of Bacillus subtilis Sfp phosphopantetheinyl transferase (PPTase). 4'-phosphopantetheinyl transferase ffp (Bacillus subtilis), Q9F4F7. Biochemical Sfp PPTase activity, qHTS. Potency, µM, for the others: largest response in the series, negative = inhibition, actives largely listed as inhibitors. 3.5% of 310,000 active. AID 1490, 2009;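 also: the enzyme is Sfp with the accession as filed and its product quenches rhodamine fluorescence; 0% = enzyme reaction without inhibitor and -100% = no enzyme wells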
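Step 1, compound plus 15 nM Sfp-PPTase, 15 min, room temperature. Step 2, add rhodamine-CoA (5 uM) and BHQ-2-YbbR (12.5 uM). Step 3, read 525/598 nm fluorescence at 0 and 30 min.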
RORgamma inh – qHTS for inhibitors of ROR gamma transcriptional activity; Drosophila S2 Gal4-RORgamma UAS-luciferase reporter, 20 h; Potency, µM (doses to about 53.6 µM), for inactives: at the highest dose activity change, negative = inhibition, actives largely listed as inhibitors; 5.4% of 310,000 active; also: % is scaled to controls: 0 for no effect and ±100 for the full control effect; nearly all actives have a fitted effect of over 60% in size
Target sequence (P51450 whole entry, looked up, the tested form may be a part): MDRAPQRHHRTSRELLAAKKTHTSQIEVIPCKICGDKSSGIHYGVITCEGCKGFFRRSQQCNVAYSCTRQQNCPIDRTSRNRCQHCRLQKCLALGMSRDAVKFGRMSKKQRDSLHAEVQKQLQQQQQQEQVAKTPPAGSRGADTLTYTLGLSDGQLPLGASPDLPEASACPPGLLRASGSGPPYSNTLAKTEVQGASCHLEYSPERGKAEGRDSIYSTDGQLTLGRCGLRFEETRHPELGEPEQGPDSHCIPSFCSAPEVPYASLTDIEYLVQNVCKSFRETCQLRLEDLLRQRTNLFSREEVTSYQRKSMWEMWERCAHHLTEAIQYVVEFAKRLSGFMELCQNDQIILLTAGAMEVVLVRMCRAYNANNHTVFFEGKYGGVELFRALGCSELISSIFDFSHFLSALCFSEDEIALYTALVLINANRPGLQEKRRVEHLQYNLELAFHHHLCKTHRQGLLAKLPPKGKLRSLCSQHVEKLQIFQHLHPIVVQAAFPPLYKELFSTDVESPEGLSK
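Schneider cells (Drosophila), stable Gal4 DBD–ROR gamma + UAS-luc; 1 hr cmpd preincubation; Cu2+ induction 700 uM final; 20 hr ambient; luminescence.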
PINK1 modulator – A Quantitative High throughput Screen to Identify Chemical Modulators of PINK1 Expression | PINK1 immunofluorescence, high-content cytometry, 24 h | Potency, µM (top dose mostly 76.6 µM), inactives show at the highest dose activation (PINK1 increase), usual class: activators | 0.2% of 410,000 active | AID 624263, 2012; active = well fitted activation curve with a large enough effect; inconclusive = small, poorly fitted or top-dose-only effect; cell line not stated here; also: % of control where 0% means no effect; nearly all actives have a fitted effect of over 65% in size
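Stable cell line treated 24 h with compounds at 5 concentrations (CCCP controls), then fixed and immunostained for PINK1 plus nuclear and cell stains; PINK1 immunofluorescence quantified by laser-scanning microplate cytometry.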
ClpP mod – qHTS Assay for Activators of ClpP. ATP-dependent Clp protease proteolytic subunit (Bacillus subtilis (strain 168)), P80244. purified B. subtilis ClpP, FRET peptide cleavage, 20 min. Potency, µM (series often up to 57.5 µM), for the others: at the highest dose activity change, negative = active. 1.9% of 340,000 active. AID 651965, 2013; active = well fitted falling curve with a large enough effect; inconclusive = small, poorly fitted or top-dose-only effect; inactive = no such curve, though single readings can be large or run the other way; also: the source files actives as falling curves though it sought activators and does not explain the sign; nearly all actives have a fitted effect of over 65% in size
Target sequence (P80244 whole entry, looked up): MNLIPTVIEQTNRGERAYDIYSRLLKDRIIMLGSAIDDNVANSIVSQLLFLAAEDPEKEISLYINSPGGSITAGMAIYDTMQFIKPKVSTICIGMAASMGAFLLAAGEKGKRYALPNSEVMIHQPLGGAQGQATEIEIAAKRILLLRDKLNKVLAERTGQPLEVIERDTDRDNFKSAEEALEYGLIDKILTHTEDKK
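ClpP 10 microg/mL final, pH 8 Tris/KCl buffer with BSA, glycerol, Tween-20; compound pinned in; FRET-FV substrate; RT 20 min; Ex320/Em430; ΔFRET vs ADEP 5.8 microM, DMSO, no enzyme.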
Gal4-VP16 FLuc – VP16 counterscreen qHTS for inhibitors of ROR gamma transcriptional activity; Drosophila S2 Gal4-VP16 UAS-luciferase, luminescence, 20 h; Potency, µM (doses to about 53.6 µM), for inactives: top-dose activity, negative = inhibition, actives largely listed as inhibitors; 3.5% of 310,000 active; AID 2546, 2010;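 also: Gal4-VP16 expression switched on by copper sulfate through the metallothionein promoter; % is scaled to controls: 0 for no effect and ±100 for the full control effect; nearly all actives have a fitted effect of over 50% in size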
* = called active by the depositor; [ ] = another dose, or the depositor's remark. Compounds with a hit are over-represented: about 8.1% of the library has one in this group of screens. Unless noted, calls follow the shape of the dose curve; as a rule, active = well fitted curve in the direction sought with a large enough effect; inconclusive = small, poorly fitted or top-dose-only effect, or another doubt; inactive = no such curve, though single readings can be large; an effect the other way counts as inactive or inconclusive. Potency is read from the fitted curve at half-maximal effect.

Screening Cc1ccc(C(=O)Nc2cc(-c3nc4ncccc4o3)ccc2C)c(C)c1 returned Epigenetic derep 1.8%, PINK1 modulator -1.1% and ClpP mod 0.7%.
Screening Cc1cc(C)c(S(=O)(=O)Nc2ccc3oc(C)c(C(=O)OC(C)C)c3c2)cc1C returned Epigenetic derep -0.8%, PINK1 modulator inconclusive and ClpP mod -1.3%.
For CC(C)(C)Cc1nnc(NS(=O)(=O)c2ccc(F)cc2)s1 the results were Epigenetic derep -8.9%, Sfp PPTase inh 24.5%, RORgamma inh -26.2%, PINK1 modulator -0.9%, ClpP mod 0.4% and Gal4-VP16 FLuc -5.6%.
Screening COc1ccc(C(=O)c2c(N)sc3c2CCN(C(=O)OC(C)(C)C)C3)cc1 returned Epigenetic derep -1.1%, Sfp PPTase inh 79.4µM*, RORgamma inh 4.4%, PINK1 modulator -0.9% and Gal4-VP16 FLuc 8.0%.
`CC1=CC(c2ccccc2)n2ncnc2N1` (stereo not drawn) gave PINK1 modulator -0.8% and ClpP mod -8.2%.
Screening OCCOCCNc1ncnc2sc(-c3ccccc3)cc12 returned Epigenetic derep -3.1%, Sfp PPTase inh -14.7%, RORgamma inh 4.7%, PINK1 modulator -1.1%, ClpP mod 31.6µM* and Gal4-VP16 FLuc inconclusive.
Screening Nc1ccc(F)cc1F returned RORgamma inh -3.4% and Gal4-VP16 FLuc -23.6%.
Screening N#C/C(=C\c1c(Cl)cccc1Cl)c1nc2ccccc2[nH]1 returned Epigenetic derep -0.3%, Sfp PPTase inh -12.5%, RORgamma inh -31.4%, PINK1 modulator inconclusive, ClpP mod -14.2% and Gal4-VP16 FLuc -18.6%.
`COc1ccc2[nH]c3c(=O)n(CCCN4CCOCC4)cnc3c2c1` gave Epigenetic derep -1.6%, Sfp PPTase inh -4.2%, RORgamma inh 11.3%, PINK1 modulator 0.1%, ClpP mod 4.5% and Gal4-VP16 FLuc 3.1%.
For COc1cccc(NC(=O)Cn2c(=O)n(CCC(=O)NCc3ccccc3OC)c(=O)c3ccccc32)c1 the results were Epigenetic derep -1.8%, PINK1 modulator -0.1% and ClpP mod -3.3%.
`CCOC(=O)c1ccc(NS(=O)(=O)c2cc3c(cc2C)n(C)c(=O)c(=O)n3C)cc1` gave Epigenetic derep 1.2%, PINK1 modulator 4.3% and ClpP mod -4.1%.
For COc1cc(C2NC(=S)NC(c3ccccc3)=C2C(C)=O)cc(Cl)c1OCC(=O)O (stereo not drawn) the results were Epigenetic derep 7.2%, Sfp PPTase inh 89.1µM*, RORgamma inh -1.7%, PINK1 modulator 5.4%[38.3 µM], ClpP mod 0.6% and Gal4-VP16 FLuc -4.5%.
For Cc1cc(C(=O)Nc2ccccc2-c2nc(CNC(=O)C3COc4ccccc4O3)c(C)o2)c(C)o1 (stereo not drawn) the results were PINK1 modulator 0.1%.
`COc1ccc(S(=O)(=O)c2cnc3ccc(Cl)cc3c2N2CCCCC2C)cc1` (stereo not drawn) gave Epigenetic derep 0.0%, PINK1 modulator 10.0% and ClpP mod -0.5%.
COc1ccc(NC(=S)NCCCc2ccccc2)cc1 was read as Epigenetic derep 1.1%, Sfp PPTase inh 10.7%, RORgamma inh 3.55µM*, PINK1 modulator 1.5%, ClpP mod 0.7% and Gal4-VP16 FLuc 12.6µM*.
Cc1ccc(/C=C2/C(=O)c3ccc(C(=O)O)cc3C2=O)o1 was read as Epigenetic derep -2.9%, Sfp PPTase inh 12.6µM*, RORgamma inh -19.5%, PINK1 modulator -1.8%, ClpP mod -1.7% and Gal4-VP16 FLuc inconclusive.
For COc1cc(OC)cc(C(=O)NC(=S)Nc2ccc(N3CCCC3)cc2)c1 the results were Epigenetic derep -2.2%, Sfp PPTase inh inconclusive, RORgamma inh 3.16µM*, PINK1 modulator 14.0%, ClpP mod 2.2% and Gal4-VP16 FLuc inconclusive.
For Oc1cc(-n2cccn2)c(O)cc1-n1cccn1 the results were Epigenetic derep 1.1%, Sfp PPTase inh 5.01µM*, RORgamma inh inconclusive, PINK1 modulator 0.9%, ClpP mod 28.2µM* and Gal4-VP16 FLuc 12.6µM*.
For O=C(N/N=C/c1ccc(N2CCOCC2)o1)c1cccc([N+](=O)[O-])c1 the results were Epigenetic derep -6.2%, Sfp PPTase inh 1.12µM*, RORgamma inh -26.2%, PINK1 modulator -1.8%, ClpP mod -2.7% and Gal4-VP16 FLuc -21.4%.
For CC(C)(C)NC(=O)C1CCN(c2nc3ccccc3nc2C(F)(F)F)CC1 the results were Epigenetic derep 0.8%, PINK1 modulator 0.4% and ClpP mod -1.1%.
Screening CCOC(OCC)c1cn(Cc2ccc(C(=O)c3ccccc3)cc2)nn1 returned Sfp PPTase inh 10.4%, RORgamma inh inconclusive, PINK1 modulator 7.3%, ClpP mod -0.3% and Gal4-VP16 FLuc 17.8µM*.
CC(=O)NC1CCCC1C#N (stereo not drawn) was read as PINK1 modulator -0.3% and ClpP mod 1.3%.
Cc1ccc(C(=O)NC(=S)N2CCCCCC2)cc1 was read as PINK1 modulator -0.1% and ClpP mod 3.5%.
Screening Cc1ccc(CNC(=O)CCc2c(C)nc3c(-c4ccc(F)cc4)c(C)nn3c2C)cc1 returned Epigenetic derep -1.1%, PINK1 modulator 2.4% and ClpP mod 1.7%.
`O=C1C=CC(=O)c2c(O)c(Cl)c(Cl)c(O)c21` gave Epigenetic derep 0.1%, Sfp PPTase inh 11.2µM*, RORgamma inh inconclusive, PINK1 modulator -1.2% and Gal4-VP16 FLuc -5.4%.
`Cc1cc(NC(=O)CCC(=O)N(c2cccc(F)c2)C(C(=O)NC2CCCC2)c2ccc(C)o2)no1` (stereo not drawn) gave Sfp PPTase inh 5.4%, RORgamma inh inconclusive, PINK1 modulator 0.1%, ClpP mod 28.2µM* and Gal4-VP16 FLuc -8.8%.
Screening COc1ccc(/C=C/C(=O)NC(=S)N2CCN(c3ccccc3OC)CC2)cc1 returned Epigenetic derep 2.0%, Sfp PPTase inh -2.9%, RORgamma inh 1.6%, PINK1 modulator 2.3% and Gal4-VP16 FLuc -0.8%.

Screening results deposited in PubChem by National Center for Advancing Translational Sciences (NCATS).
